Most compounds without a hit are left out; they make up all but 2.9% or so of the library.
ALOX12 inh: ALOX12 (human) lipoxygenase inhibition | P18054 | purified 12hLO, xylenol orange hydroperoxide absorbance | Potency, µM (top dose mostly 108 µM), for inactives: at the top dose activity change, negative = inhibition, actives largely listed as inhibitors | 580,000 compounds, 1.1% hits | AID 1671190; also: potency is read from the fitted curve at half-maximal effect; % is scaled to controls: 0 for no effect and ±100 for the full control effect
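Purified human 12hLO at 150 nM in 25 mM Hepes, 0.01% Triton X-100, pH 7.0, preincubated 15 min at room temperature with compound. Reaction started with 40 uM arachidonic acid, 30 min at room temperature. Hydroperoxide measured by Fe-xylenol orange, 573/405 nm absorbance ratio.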
POLI inh: blocks human DNA polymerase iota activity; Pol iota fluorescent replication assay, 10 min; Potency, µM (highest dose often 115 µM), without a hit: at the highest dose activity, negative = inhibition, most hits filed as inhibitors; 390,000 compounds, 1% hits; AID 588590; also: potency is read from the fitted curve at half-maximal effect
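Pol iota at 10 nM preincubated 15 min with compounds at room temperature; reaction started with fluorescent substrate, 50 nM final. Fluorescence read kinetically at 0 and 10 min; buffer-only wells as negative control.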
PI5P4K alpha inh: inhibitors of human PI5P4K alpha; AID 652105; 330,000 compounds, 1.2% hits; PI5P4Kalpha enzyme, ADP-Glo luminescence, 60 min; active compounds read low; P48426; max response, %; active = max response of -50% or lower; inconclusive = between -30% and -50%; inactive = -30% or higher; also: value at the top dose of about 77 µM; % is scaled to controls: 0 for no effect and ±100 for the full control effect
Target sequence (P48426 whole entry, looked up): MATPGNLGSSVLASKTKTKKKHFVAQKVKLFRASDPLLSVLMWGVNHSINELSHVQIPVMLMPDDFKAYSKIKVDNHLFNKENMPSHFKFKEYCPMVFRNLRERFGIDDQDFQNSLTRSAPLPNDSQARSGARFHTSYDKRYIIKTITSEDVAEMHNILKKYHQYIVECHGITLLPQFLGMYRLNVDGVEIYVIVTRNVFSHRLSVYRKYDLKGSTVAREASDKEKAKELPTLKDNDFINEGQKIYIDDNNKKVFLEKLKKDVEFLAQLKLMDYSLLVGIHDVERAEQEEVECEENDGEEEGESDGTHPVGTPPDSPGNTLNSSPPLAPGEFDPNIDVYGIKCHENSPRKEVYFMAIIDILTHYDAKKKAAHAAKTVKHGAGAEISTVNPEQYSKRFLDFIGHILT
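ADP-Glo luminescence end-point after a 60 min room-temperature kinase reaction. PI5P4Kalpha and substrate in HEPES pH 7.4 buffer with EGTA, 0.1% CHAPS and 5% DMSO; ATP at 5 microM final.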
Pol eta inh-1: DNA polymerase eta (human) inhibition; Q9Y253; recombinant Pol eta, fluorescent DNA replication assay; Potency, µM (doses to about 114 µM), for the others: at the top dose activity change, negative = inhibition, hits mostly inhibitors; 390,000 compounds, 1.2% hits; AID 588591; also: potency is read from the fitted curve at half-maximal effect; % is scaled to controls: 0 for no effect and ±100 for the full control effect
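Pol eta (10 nM) was preincubated with compounds for 15 min at room temperature, after which fluorescent replication substrate (50 nM final) was added to start the reaction. Fluorescence was read kinetically at 0 and 10 min.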
POLB inh: blocks human DNA polymerase beta activity; Pol beta primer extension/strand displacement, fluorescence kinetic; AID 485314; P06746; 340,000 compounds, 1.3% hits; Potency, µM (series often up to 114 µM), for inactives: at the highest dose activity change, negative = inhibition, hits mostly inhibitors; also: potency is read from the fitted curve at half-maximal effect; % is scaled to controls: 0 for no effect and ±100 for the full control effect
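10 nM enzyme + cpd, 15 min RT; start with substrate 50 nM final; read 0 min and after 10 min RT. Corrected, normalized data; 4-parameter Hill curve fit.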
Pol kappa inh-1: DNA polymerase kappa (human) inhibition; Q9UBT6; purified Pol kappa, fluorescent DNA synthesis assay, 10 min; Potency, µM (titrated, usually from 107 µM), without a hit: at the highest dose activity, negative = inhibition, usual class: inhibitors; 400,000 compounds, 0.53% hits; also: potency is read from the fitted curve at half-maximal effect; % is scaled to controls: 0 for no effect and ±100 for the full control effect
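Kinetic fluorescence screen: compound preincubated 15 min RT with 10 nM enzyme; 50 nM substrate (final) initiates; reads at 0/10 min.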
BAZ2B inh: inhibits human BAZ2B bromodomain, hit validation; Potency, µM, usual class: inhibitors; AlphaScreen BAZ2B / biotin-H3K14Ac peptide displacement; 25 compounds, 100% hits; shares compounds with Pol kappa inh-1; calls by dose curve
BAZ2B bead ctr: AlphaScreen signal interference, BAZ2B hit counter-screen; shares compounds with Pol kappa inh-1; AlphaScreen biotin-His6 peptide bead counterscreen, signal decrease; Potency, µM (highest dose often 57.1 µM), for the others: top-dose activity change, negative = inhibition, most hits filed as inhibitors; 25 tested, under 10 active; AID 588859;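 active = clear concentration-dependent signal drop in the bead assay lacking the target, so a primary-screen artifact; inconclusive = weak, partial or single-dose response; inactive = no response, so a real primary hit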
TbPGK inh: TbPGK inhibition, hit validation | AID 686980 | shares compounds with Pol kappa inh-1 | TbPGK coupled GAPDH assay, Kinase-Glo luminescence | 500 compounds, 79% hits | Potency, µM (titrated, usually from 57.5 µM), inactives show at the top dose activity change, negative = inhibition, actives largely listed as inhibitors; also: potency is read from the fitted curve at half-maximal effect; % is scaled to controls: 0 for no effect and ±100 for the full control effect; nearly all actives have a fitted effect of over 65% in size
POLI cherry-pick: Human Pol iota inhibitor confirmatory assay; Pol iota primer extension, TAMRA/BHQ fluorescence; AID 720496; 1,500 compounds, 77% hits; Potency, µM, actives largely listed as inhibitors; shares compounds with Pol kappa inh-1; also: potency is read from the fitted curve at half-maximal effect
Pol kappa inh-2: confirmation of human DNA polymerase kappa inhibitors | shares compounds with Pol eta inh-1 | purified Pol-kappa, fluorescent strand-displacement substrate | Potency, µM, usual class: inhibitors | 920 compounds, 76% hits | AID 720501; also: potency is read from the fitted curve at half-maximal effect
Pol eta inh-2: confirmation of human DNA polymerase eta inhibitors; shares compounds with Pol eta inh-1; Pol eta primer extension, TAMRA/BHQ fluorescence, 10 min; Potency, µM, most hits filed as inhibitors; 2,600 compounds, 64% hits; AID 720502; also: potency is read from the fitted curve at half-maximal effect
Active calls of the source: *; [ ] = another dose, or the depositor's remark. Unless noted, calls follow the shape of the dose curve; as a rule, active = well fitted curve in the direction sought with a large enough effect; inconclusive = small, poorly fitted or top-dose-only effect, or another doubt; inactive = no such curve, though single readings can be large; an effect the other way counts as inactive or inconclusive.

CN(C)Cc1cn(C[C@H]2C[C@@H]3CCN2C[C@@H]3C(=O)NCc2ccc(F)cc2)nn1 was read as ALOX12 inh 31.6%[176 µM].
`Cc1ccc(/C=C2\C(=O)NC(=S)N(c3cccc(F)c3)C2=O)o1` gave ALOX12 inh inconclusive, POLI inh inconclusive, PI5P4K alpha inh -77.2*, Pol eta inh-1 7.08µM*, POLB inh -2.9%, Pol kappa inh-1 31.6µM*, POLI cherry-pick 33.6* and Pol eta inh-2 16.9*.
N#CC(C#N)=NNc1ccc(S(N)(=O)=O)cc1 was read as ALOX12 inh -2.8%, POLI inh 20µM*, PI5P4K alpha inh -107.3*, Pol eta inh-1 12.6µM*, POLB inh -6.4%, Pol kappa inh-1 44.7µM*, TbPGK inh -17.6%, Pol kappa inh-2 inconclusive and Pol eta inh-2 67.5*.
`Oc1ccc(CC2CC3CCN2CC3)cc1O` (stereo not drawn) gave ALOX12 inh inconclusive, POLI inh 7.4%, PI5P4K alpha inh -10.4, Pol eta inh-1 -3.2%, POLB inh 17.0% and Pol kappa inh-1 -15.2%.
C=C(C)C(=O)Nc1cccc(C2=NOC3(C2)C[C@@H](C(N)=O)N(C(=O)/C=C/CC)C3)c1 (stereo partly drawn) was read as ALOX12 inh 0.0%, POLI inh 15.8µM*, PI5P4K alpha inh -22.6, Pol eta inh-1 7.94µM*, POLB inh 3.55µM*, Pol kappa inh-1 28.2µM*, BAZ2B inh 10*, BAZ2B bead ctr -6.7%, TbPGK inh inconclusive, POLI cherry-pick inconclusive, Pol kappa inh-2 18.9* and Pol eta inh-2 19*.
C=C[C@H]1CN2CC[C@H]1C[C@@H]2CNC(=O)Nc1ccc(Br)cc1 was read as ALOX12 inh -7.6%[176 µM].
For O=C(N/N=C/c1c(O)n(-c2ccccc2)c(=S)[nH]c1=O)c1ccccc1 the results were ALOX12 inh 26.0%, POLI inh 58.4%, PI5P4K alpha inh -54.1*, Pol eta inh-1 -10.4%, POLB inh -18.6% and Pol kappa inh-1 0.0%.
O=C1C(=O)c2cccc3cccc1c23 was read as ALOX12 inh -16.8%, POLI inh 3.7%, PI5P4K alpha inh -2.5, Pol eta inh-1 -20.4%, POLB inh 1.4% and Pol kappa inh-1 -4.9%.
Screening C=CCn1c(CSc2ccccc2[N+](=O)[O-])n[nH]c1=S returned ALOX12 inh inconclusive, POLI inh 8.91µM*, PI5P4K alpha inh -74.4*, Pol eta inh-1 12.6µM*, POLB inh 10µM*, Pol kappa inh-1 50.1µM*, POLI cherry-pick 53.2* and Pol eta inh-2 23.9*.
Cc1nc(N2CCCCC2)c2ccsc2n1 was read as ALOX12 inh -8.6%, POLI inh -8.5%, PI5P4K alpha inh -4.6, Pol eta inh-1 -3.0%, POLB inh -6.7%, Pol kappa inh-1 -3.6%, BAZ2B inh 10* and BAZ2B bead ctr inconclusive.
For Cc1ccc(-c2nnc(C)c(N3CCCC3)n2)cc1 the results were ALOX12 inh -4.1%, POLI inh 48.0%, PI5P4K alpha inh 3.0, Pol eta inh-1 -19.9%, POLB inh -5.4% and Pol kappa inh-1 2.6%.
COc1cccc(OC)c1-c1nn2c(-c3n[nH]c4c3CCC4)nnc2s1 was read as POLI inh 5.01µM*, Pol kappa inh-1 79.4µM*, POLI cherry-pick inconclusive and Pol eta inh-2 inconclusive.
Cc1cccc(N2C(=O)/C(=C/c3ccc(CN(CCC#N)S(C)(=O)=O)o3)C(=O)NC2=S)c1 was read as ALOX12 inh 12.6µM*, POLI inh 8.91µM*, PI5P4K alpha inh -56.2*, Pol eta inh-1 6.31µM*, POLB inh 20µM*, Pol kappa inh-1 22.4µM*, POLI cherry-pick 67*, Pol kappa inh-2 10.6* and Pol eta inh-2 inconclusive.
`N#Cc1cccc(NC(=O)NC[C@H]2C[C@@H]3CCN2C[C@@H]3CN2CCN(c3ccc(F)cc3)CC2)c1` gave ALOX12 inh -14.9%.
Screening O=C(NC[C@H]1C[C@@H]2CCN1C[C@@H]2CN1CCC(Cc2ccccc2)CC1)c1ccc(C(F)(F)F)cc1 returned ALOX12 inh 11.6%.
OCCNc1c2c(nc3ccccc13)CCCC2 was read as ALOX12 inh 9.9%, POLI inh 0.8%, PI5P4K alpha inh -0.2, Pol eta inh-1 -8.4%, POLB inh 24.8% and Pol kappa inh-1 8.7%.
CN1CC[C@@]2(C)c3cc(O)ccc3N(C)C2O1 (stereo partly drawn) was read as POLI inh 25.1µM*, Pol eta inh-1 inconclusive, Pol kappa inh-1 -6.2%, POLI cherry-pick 59.7* and Pol eta inh-2 inconclusive.
O=C1NC(=O)C(=Cc2ccc(Sc3ccccc3)o2)C(=O)N1 was read as ALOX12 inh inconclusive, POLI inh inconclusive, PI5P4K alpha inh -51.7*, Pol eta inh-1 inconclusive, POLB inh 17.0% and Pol kappa inh-1 -3.1%.

Screening data as filed in PubChem.
